51 molecules from PubChem BioAssay AID504333 (National Center for Advancing Translational Sciences (NCATS), 2011) can be followed below.

The campaign covered roughly 360,000 compounds. About 16,000 (4.4%) were called active. About 9% were inconclusive and are not listed. What follows is part of a selection rich in actives, with near analogues and random picks from the rest. Unmarked numbers belong to inactive results. The call rests on the fitted dose curve; in most records, active means well fitted inhibition curve with a large enough effect; inconclusive means small, poorly fitted or top-dose-only effect; inactive means no such curve, though single readings can be large or run the other way.
On the % scale 0 is the no-effect control and ±100 the full control effect; potency means the concentration at half of the fitted maximal effect.

The experiment deals with Bromodomain adjacent to zinc finger domain protein 2B (Homo sapiens) (UniProt Q9UIF8). The experiment in a line: qHTS Assay for Inhibitors of BAZ2B. Further: nearly all actives have a fitted effect of over 60% in size. The note with it: AlphaScreen BAZ2B-H3K14Ac peptide displacement; series mostly up to 114 µM; activity change, negative = inhibition: at the top concentration. The method, boiled down: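 AlphaScreen displacement: compounds (up to 110uM) incubated 30 min at room temperature with a preformed 50 nM BAZ2B/50 nM biotinylated H3K14Ac peptide complex in PBS pH 7.4 with Tween-20. Donor and acceptor beads at 10 ug/mL final added, 20 min light-protected before reading.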
Bromodomain adjacent to zinc finger domain protein 2B (Homo sapiens), sequence (Q9UIF8 whole entry, looked up, the tested form may be a part): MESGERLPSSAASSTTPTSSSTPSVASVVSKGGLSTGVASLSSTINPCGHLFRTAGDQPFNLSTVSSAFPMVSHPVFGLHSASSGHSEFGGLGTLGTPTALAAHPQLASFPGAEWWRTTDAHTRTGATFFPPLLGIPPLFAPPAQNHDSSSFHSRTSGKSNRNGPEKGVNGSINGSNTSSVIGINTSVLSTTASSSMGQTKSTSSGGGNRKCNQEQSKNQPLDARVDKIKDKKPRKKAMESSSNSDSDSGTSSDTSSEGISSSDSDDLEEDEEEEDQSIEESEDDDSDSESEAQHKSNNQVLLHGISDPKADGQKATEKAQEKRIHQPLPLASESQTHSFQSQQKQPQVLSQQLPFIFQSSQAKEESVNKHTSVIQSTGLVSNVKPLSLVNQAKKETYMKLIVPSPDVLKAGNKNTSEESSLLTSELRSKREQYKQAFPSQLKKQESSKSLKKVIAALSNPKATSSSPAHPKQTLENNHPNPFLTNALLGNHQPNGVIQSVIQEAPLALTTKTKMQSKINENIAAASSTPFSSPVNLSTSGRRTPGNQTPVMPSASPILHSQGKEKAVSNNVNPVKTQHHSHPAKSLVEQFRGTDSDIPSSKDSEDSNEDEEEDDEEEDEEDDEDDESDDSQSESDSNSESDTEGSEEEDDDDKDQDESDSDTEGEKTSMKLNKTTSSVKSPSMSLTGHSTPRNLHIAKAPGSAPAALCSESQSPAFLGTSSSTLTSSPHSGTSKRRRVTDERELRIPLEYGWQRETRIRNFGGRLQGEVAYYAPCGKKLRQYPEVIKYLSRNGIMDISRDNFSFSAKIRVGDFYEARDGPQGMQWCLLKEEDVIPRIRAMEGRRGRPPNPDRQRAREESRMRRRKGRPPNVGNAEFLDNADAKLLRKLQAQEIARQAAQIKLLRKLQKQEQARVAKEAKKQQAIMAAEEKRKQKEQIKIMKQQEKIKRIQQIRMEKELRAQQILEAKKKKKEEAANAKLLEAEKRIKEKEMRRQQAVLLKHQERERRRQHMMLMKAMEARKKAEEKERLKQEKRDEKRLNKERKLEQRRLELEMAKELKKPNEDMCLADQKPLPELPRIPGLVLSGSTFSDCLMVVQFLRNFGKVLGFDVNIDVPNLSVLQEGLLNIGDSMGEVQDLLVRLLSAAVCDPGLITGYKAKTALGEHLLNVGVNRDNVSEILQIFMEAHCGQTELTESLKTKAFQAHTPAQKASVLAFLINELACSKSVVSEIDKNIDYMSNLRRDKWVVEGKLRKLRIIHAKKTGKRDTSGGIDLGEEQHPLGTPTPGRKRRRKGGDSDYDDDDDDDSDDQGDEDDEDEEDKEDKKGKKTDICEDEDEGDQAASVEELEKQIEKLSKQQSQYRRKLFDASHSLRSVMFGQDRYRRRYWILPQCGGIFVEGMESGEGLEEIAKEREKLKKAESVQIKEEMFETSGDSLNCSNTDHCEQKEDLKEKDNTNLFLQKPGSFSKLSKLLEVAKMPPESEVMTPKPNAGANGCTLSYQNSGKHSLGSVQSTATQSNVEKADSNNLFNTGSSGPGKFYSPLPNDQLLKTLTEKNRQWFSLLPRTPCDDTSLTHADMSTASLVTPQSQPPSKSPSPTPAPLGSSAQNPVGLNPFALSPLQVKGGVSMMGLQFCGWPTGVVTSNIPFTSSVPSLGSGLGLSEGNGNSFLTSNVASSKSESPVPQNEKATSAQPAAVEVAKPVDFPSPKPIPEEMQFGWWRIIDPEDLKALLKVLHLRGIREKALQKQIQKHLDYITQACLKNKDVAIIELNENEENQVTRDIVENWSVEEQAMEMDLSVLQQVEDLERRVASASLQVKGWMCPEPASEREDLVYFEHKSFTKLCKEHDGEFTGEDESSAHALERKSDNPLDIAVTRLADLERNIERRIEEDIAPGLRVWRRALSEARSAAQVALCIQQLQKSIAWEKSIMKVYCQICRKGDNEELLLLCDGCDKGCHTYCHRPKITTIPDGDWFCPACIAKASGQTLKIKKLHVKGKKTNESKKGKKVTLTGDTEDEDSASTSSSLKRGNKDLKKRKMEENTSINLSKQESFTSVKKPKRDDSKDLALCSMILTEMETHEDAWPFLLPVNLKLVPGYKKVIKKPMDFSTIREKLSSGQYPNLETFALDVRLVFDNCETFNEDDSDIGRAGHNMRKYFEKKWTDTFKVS
(qHTS replaces the single test concentration by a dilution series.)
On to `COc1cccc(CNC(=O)Cn2ncn3c(cc4ccccc43)c2=O)c1`, for which the “activity change, negative = inhibition” value is 2.55%. `COc1ccc(OC)c(-n2nnc(-c3nc(-c4cc(OC)c(OC)c(OC)c4)no3)c2C)c1`: the “activity change, negative = inhibition” value was -2.45%. The same measure, in the same setting: as for `CN(Cc1ccccc1)c1ccc(-c2nc(-c3ccccc3)no2)cc1[N+](=O)[O-]`, the figure is -22.6%. Take `COC(=O)c1cnc(Nc2cc(C)ccc2OC)c2ccccc12`: the “activity change, negative = inhibition” value is 32.2%. In the case of `COc1ccc(Cc2nnc(N/N=C/c3ccccc3O)[nH]c2=O)cc1OC`, the Potency is 6.31 µM (active). With `Clc1ccccc1CSc1nnc(-c2ccco2)c(-c2ccco2)n1`, the Potency is 14.1 µM (active).

For `Cc1n[nH]c(=O)nc1N/N=C/c1cccs1`, the Potency is 17.8 µM (active).

Regarding `CCOC(=O)Cc1csc(NC(=O)CSc2ccc(Br)cc2)n1`, the “activity change, negative = inhibition” value was -1.86%. For `CN(C(=O)c1ccc2c(c1)N(Cc1cccc(Cl)c1)C(=O)c1ccccc1S2=O)C1CCCCC1` (stereo unspecified), the “activity change, negative = inhibition” value is -10.9%. Still for that read-out and setting: as for `COc1cc2c(=O)c(S(=O)(=O)c3ccc(C(C)C)cc3)cn(Cc3ccccc3C)c2cc1OC`, the figure is -17.5%; as for `Cc1ccc(C(=O)NCCSc2c(C)[nH]c3ccccc23)cc1C`, -34.8%; as for `Cn1c(=O)sc2cc(NS(=O)(=O)c3ccc(C(C)(C)C)cc3)ccc21`, -24%. On the same count and under the same terms, with `O=C(NCCc1ccccc1)c1ccc2c(c1)N(Cc1ccccc1)C(=O)c1ccccc1S2(=O)=O` the figure was -9.92%; with `CCOC(=O)CCc1c(C)c2ccc(OCc3nn[nH]n3)c(C)c2oc1=O`, -1.46%. The same measure, in the same setting: with `Cc1c(C(=O)Nc2ccccn2)oc2ccc(Br)cc12` the figure was -26.1%. For the molecule `O=C1OC(c2ccc(Cl)cc2)=N/C1=C\c1cccnc1`, the “activity change, negative = inhibition” value is 2.81% [at 57.1 µM]. As to `Cc1ccc(CCNC(=O)c2ccc(CNS(=O)(=O)c3ccc(C)cc3)cc2)cc1`, the “activity change, negative = inhibition” value is 0.772%. On the same count and under the same terms, with `c1ccc2c(CSCc3nc4ccccc4[nH]3)cccc2c1` the figure was -34%; with `COc1cc(OC)c(NC(=O)c2cnc(N3CCCC3)nc2C)cc1Cl`, -6.13%; with `Cc1cc(C(=O)CSc2nc(N)cc(=O)[nH]2)c(C)n1Cc1ccco1`, -38%. The same measure, in the same setting: as for `COc1cccc(NC(=O)c2ccc3nc(CCc4ccccc4)oc3c2)c1`, the figure is 0.792%. Regarding `CCCCNc1ccc(-c2nc(-c3ccncc3)no2)cc1[N+](=O)[O-]`, the “activity change, negative = inhibition” value is -14.3%.

For the molecule `CCOc1ccc(NC(=O)c2c(NC(=O)Cc3ccccc3)sc3c2CCC(C)C3)cc1` (stereo unspecified), the “activity change, negative = inhibition” value is -21.1%. Still for that read-out and setting: with `O=C(Cn1ncc2c3ccccc3n(Cc3ccccc3)c2c1=O)NC1CCCCCC1` the figure was -0.79%; with `COc1cc(C2C(C#N)=C(N)Oc3n[nH]c(-c4ccccn4)c32)cc(OC)c1OC` (stereo unspecified), -3.91%; with `CCc1ccc(NC(=O)CCCc2nnc3n(CCCOC)c(=O)c4sccc4n23)cc1`, -31.2%. Take `Cc1nn(-c2ccc([N+](=O)[O-])cc2)c(N)c1-c1ccccc1`: the Potency is 70.8 µM (active). On to `Fc1ccc(Br)cc1/C=N/n1cnnc1`, for which the “activity change, negative = inhibition” value was -0.0547%. On to `Cc1cc2c(cc3c(SCc4nc(-c5ccccc5)oc4C)nnc(C)n32)o1`, for which the “activity change, negative = inhibition” value was -15.2%. Turning to `CCOC(=O)c1ccc(CSc2nnc3cc(C)c4ccccc4n23)cc1`, the “activity change, negative = inhibition” value is -15.6%. On the same count and under the same terms, with `Cc1ccc(SCC(=O)Nc2ccc3oc(-c4ccccc4C)nc3c2)cc1` the figure was 3.57%; with `CCc1ccccc1NC(=O)N1CCC2(CC1)Oc1ccccc1C(=O)N2Cc1ccccc1F`, -2.22%. For `CCCn1c(=N)n(CC(O)COc2ccccc2OC)c2ccccc21` (stereo unspecified), the “activity change, negative = inhibition” value is -4.1%. In the case of `COc1cccc(Cn2c(SCc3ccc(C(=O)N4CCC(C)CC4)cc3)nc3ccncc32)c1`, the Potency was 22.4 µM (active). As to `C/C(=N\NC(=O)Cc1ccc(Cl)cc1)c1ccccn1`, the Potency is 44.7 µM (active). Regarding `Cc1ccnc(-n2sc3ccccc3c2=O)n1`, the Potency is 25.1 µM (active).

`Cc1ccc(CSc2nc3ccsc3c(=O)n2CCC(C)C)cc1`: the “activity change, negative = inhibition” value was 78.6%. On the same count and under the same terms, with `COc1cc(OC)c(NC(=O)c2c3c(nn2C)-c2ccccc2SC3)cc1Cl` the figure was -15.7%; with `CCC(CC)c1nn2cc(-c3ccccc3)nc2s1`, 12.6%.

`Cc1nnc(NCc2ccccc2)c2c1nnn2Cc1ccc(F)cc1`: the “activity change, negative = inhibition” value was -0.128%.

For `COc1ccc2oc(=O)cc(CN3CCOCC3)c2c1`, the “activity change, negative = inhibition” value is 7.09%. With `CCOC(=O)c1c(/N=C/c2cc(C)ccc2O)sc2c1CCC2`, the Potency is 50.1 µM (active). In the case of `COc1ccc(-c2cn3c(n2)sc2cc(C(=O)Nc4ccccc4F)ccc23)cc1`, the “activity change, negative = inhibition” value is -5.78%. With `Cc1cc(C(=O)COC(=O)CNC(=O)c2ccc(F)cc2)c(C)n1Cc1ccco1`, the Potency is 50.1 µM (active). For the molecule `Cc1nc(NC(=O)c2cccc(Cl)c2)sc1-c1csc(Nc2cccc(Cl)c2)n1`, the “activity change, negative = inhibition” value is -13.5%. On the same count and under the same terms, as for `CC(C)(C)c1ccc(S(=O)(=O)Nc2ccc(O)c(Sc3nc4ccccc4s3)c2)cc1`, the figure is -36.8%; as for `Cc1ccc(S(=O)(=O)c2c(Nc3cccc(Cl)c3)sc(C(=O)c3ccc4c(c3)OCO4)c2N)cc1`, -15.3%.

Regarding `COc1ccc(CCNc2nc(-c3ccc(Cl)cc3)cc(C(F)(F)F)n2)cc1OC`, the “activity change, negative = inhibition” value was -0.128%. In the case of `COc1ccc(CCNC(=O)C(=O)NCC(c2ccco2)S(=O)(=O)c2cccs2)cc1OC` (stereo unspecified), the “activity change, negative = inhibition” value is 3.47%. Regarding `COc1ccc(OC)c(NC(=O)CCN2CCC(C)CC2)c1`, the “activity change, negative = inhibition” value was 3.12%. The same measure, in the same setting: with `COc1ccc(Cl)cc1C(=O)Nc1ccc(N(C)C(C)=O)cc1` the figure was -1.13%.
